For eleven compounds, outcome, Potency and max response results are on record in PubChem BioAssay (NCATS).

Values joined by “and” are separate entries in the source; they are usually repeats but may differ in a detail not shown here. Identical values can stand only once. A number with no mark means an inactive call. Records with an inconclusive call do not appear. Active and inactive are the calls of the source. Unless noted, calls come from the whole dose curve; as a rule, active = well fitted curve in the direction sought with a large enough effect; inconclusive = small, poorly fitted or top-dose-only effect, or another doubt; inactive = no such curve, though single readings can be large; an effect the other way counts as inactive or inconclusive.

The nature of assay [1]: Cellular Toxicity (caspase-3) SHSY5Y (AID 657).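 Note: cells exposed to compound for 16 hours at 37 °C.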 The method, boiled down:
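Luminescent caspase-3/7 readout (aminoluciferin release) in SH-SY5Y cells after 16 h compound exposure in complete medium. Activity scaled between DMSO basal and 10 uM staurosporine as 100%; concentration-response fitted to Hill equation for AC50.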

Assay [2] can be described thus: Cellular Toxicity (caspase-3) BJ (AID 658).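 Note: cells exposed to compound for 16 hours; 0% = DMSO basal and 100% = 10 µM staurosporine.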 The method, boiled down:
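Luminescent aminoluciferin-substrate cleavage reports caspase 3/7 activity in normal human BJ fibroblasts after 16 hr compound exposure at 37 °C. Normalized to DMSO (basal) and 10 uM staurosporine (100%); AC50 from Hill fit of concentration-response.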

Assay [3] in a line: Cellular Toxicity (caspase-3) N2a (AID 665).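 Note: compound exposure lasted 16 h at 37 °C before readout.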 The method, boiled down: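 N2a cells, 1500/well, 5 h settle at 37 °C; cpd 16 h, 37 °C; Caspase-Glo 3/7, 1 h RT; luminescence. Norm: DMSO = 0, 10 uM staurosporine = 100%. AC50, Hill fit.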
Assay [4] is described as follows: Cellular Toxicity (caspase-3) Renal Proximal Tubule (AID 667).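 Note: cells exposed to compound for 16 hours at 37 °C before detection; 0% = DMSO basal and 100% = 10 µM staurosporine.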 The essentials:
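Luminescent caspase 3/7 signal from peptide-aminoluciferin cleavage measures apoptosis in freshly isolated rat kidney proximal tubule cells after 16 h compound exposure. Concentration-response data are normalized to DMSO and 10 uM staurosporine, and AC50 values come from Hill equation fits.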

A short description of assay [5]: MultiTox-Fluor Cytotoxicity Assay - LYMP1-001 - Dead Cells (AID 946).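 Note: 0% = DMSO and 100% = tetraoctylammonium bromide.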 The method, boiled down: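 In this qHTS, 15 uM tetraoctylammonium bromide defined 100% and DMSO defined basal activity. Lymphoblastoid cells (LYMP1-001, 2500 per well) received compound for 16 hr at 37 C before a fluorogenic dead-cell substrate readout at 485/520 nm.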
Assay [6] is described as follows: Cell Viability - LYMP1-002 - Assay at 16 hr (AID 948).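 Note: 0% = DMSO alone and full effect = 92 µM tetraoctylammonium bromide.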 The method, boiled down: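 LYMP1-002 human lymphoblastoid cells, 2500/well; 5 hr 37 C; cpd 16 hr 37 C; CellTiter-Glo 30 min RT; luminescence (ATP). Concentration-response, Hill-fit AC50. Pos ctrl tetraoctylammonium bromide.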
Assay [7] can be described thus: MultiTox-Fluor Cytotoxicity Assay - LYMP1-003 - Dead Cells (AID 961).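 Note: 0% = DMSO and 100% = tetraoctylammonium bromide; nearly all actives have a fitted effect of over 70% in size.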 The essentials:
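Acute toxicity is scored as increased dead-cell protease activity in human lymphoblastoid LYMP1-003 cells after 16 h compound exposure in complete culture medium. Activity is normalized to DMSO basal and 15 uM tetraoctylammonium bromide as full response.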

Assay [8] in a line: Cell Viability - LYMP1-003 - Assay at 24 hr (AID 963).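 Note: plate controls were DMSO only for no effect and tetraoctylammonium bromide positive control for full effect.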 The essentials: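 Cells seeded at 2500/well, 5 hr at 37 C; compounds added; 24 hr at 37 C; CellTiter-Glo added, 30 min room temperature; luminescence read. Decrease in ATP taken as cytotoxicity, AC50 from Hill modelling.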
Assay [9] is described as follows: Cell Viability - LYMP2-003 (AID 965).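 Note: cells exposed to compounds for 24 h before reading; nearly all actives have a fitted effect of over 50% in size.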 Note: potency is the fitted concentration of half-maximal effect. The essentials: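 CellTiter-Glo luminescence (cellular ATP) after 24 h compound exposure at 37 C in complete medium; 2500 cells/well, 5 h settling beforehand. Concentration-response fitted to standard Hill equation for AC50. Tetraoctylammonium bromide served as positive control.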
A short description of assay [10]: Cell Viability - LYMP2-019 (AID 973). Note: nearly all actives have a fitted effect of over 55% in size. Note: potency is the fitted concentration of half-maximal effect. The essentials: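 Luminescent ATP read-out (CellTiter-Glo, 30 min room temperature) served as the viability measure after 24 hr treatment of lymphoblastoid cells at 37 C. Concentration-response data were fitted to the Hill equation for AC50.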
Assay [11] in a line: Cell Viability - LYMP2-008 (AID 980). Note: nearly all actives have a fitted effect of over 60% in size. Note: potency is the fitted concentration of half-maximal effect. The method, boiled down:
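qHTS, human lymphoblastoid line, 2500 cells/well; 5 hr preincubation, 24 hr compound, 37 C. CellTiter-Glo ATP luminescence. AC50 via Hill equation. Tetraoctylammonium bromide positive control.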

Assay [12] in a line: Cell Viability - LYMP2-016 (AID 984).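 Note: cells exposed to compound for 24 hours at 37 °C; nearly all actives have a fitted effect of over 55% in size.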 Note: potency is the fitted concentration of half-maximal effect. The essentials: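 qHTS, 1536-well: 2500 LYMP2-016 cells/well, 5 hr 37 C, compound added, 24 hr 37 C, CellTiter-Glo 30 min RT, luminescence. Tetraoctylammonium bromide positive control. AC50 via Hill fit.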
Assay [13] can be described thus: Cell Viability - LYMP1-002 - Assay at 24 hr (AID 993). Note: potency is the fitted concentration of half-maximal effect. The essentials: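 Cells plated 2500/well, 5 hr 37 C; compounds added, 24 hr 37 C; CellTiter-Glo added, 30 min RT; luminescence read. Tetraoctylammonium bromide positive control. Hill-equation AC50.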
Assay [14] is described as follows: Cell Viability - LYMP1-002 - Assay at 40 hr (AID 994).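 Note: 0% = DMSO only and full inhibition = 92 µM tetraoctylammonium bromide; nearly all actives have a fitted effect of over 60% in size.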 The essentials: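 Luminescent ATP signal served as the viability readout, with decreases taken as toxicity. Cells were treated with compounds across a concentration range for 40 hours at 37 C, and AC50 values came from standard Hill modeling.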
Assay [15] can be described thus: qHTS Assay for Identification of Small Molecule Inducers of Hypoxia Response (AID 2120; active = well fitted curve in the direction sought with a large enough effect in the signal ratio, with a control signal flat, not every such curve was filed as active; the % refers to the signal ratio; note: potency is the fitted concentration of half-maximal effect). The method, boiled down:
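ME-180 HRE-bla cells plated in Opti-MEM/0.5% dialyzed FBS, rested 4-5 h, then dosed with compound titrations by pin tool. After 17 h at 37 degrees C, CCF4 dye loaded 2.5 h at RT; 460/530 nm ratio gave %Activity and AC50.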
In general terms: Quantitative high-throughput screening tests each substance at several concentrations.

Assay [16] concerns the target Peroxisome proliferator-activated receptor alpha (Homo sapiens) (UniProt Q07869). The assay can be described thus: qHTS assay for small molecule agonists of the peroxisome proliferator-activated receptor alpha (PPARalpha) signaling pathway (AID 651778). Note: % of control where 0% means no effect. As to conditions: PathHunter PPARalpha complementation, chemiluminescence, 6 h; stronger effect = higher value. The method, boiled down:
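Cells plated at 2,000/well and held overnight at 37 C, 5% CO2, then compound added by pin tool for 6 hr; after PathHunter detection reagent and 60 min at room temperature, chemiluminescence from enzyme complementation was read.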

Assay [17] is described as follows: qHTS assay for cell viability of HEK293 cells (AID 743288). Note: % is set by controls: 0 for no effect and ±100 for the full control effect; nearly all actives have a fitted effect of over 50% in size. As to conditions: ATP luminescence (CellTiter-Glo), 18 h, stronger effect = lower value. The method, boiled down: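 Environmental chemicals tested in qHTS format against parental HEK293 cells; 18 h treatment, 37 C; read-out ATP luminescence (CellTiter-Glo), 30 min RT development.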
Assay [18] can be described thus: qHTS assay for cell viability of the p53RE-bla HCT-116 cell line (AID 743292). Note: % is set by controls: 0 for no effect and ±100 for the full control effect; nearly all actives have a fitted effect of over 55% in size. The method, boiled down: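 HCT-116 p53RE-bla cells seeded 4,000/well; 5 h at 37 C; compound (DMSO) added; 16 h at 37 C; CellTiter-Glo added, 30 min RT; luminescence read.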
The nature of assay [19]: Cell Viability - LYMP2-013 (AID 970). Note: nearly all actives have a fitted effect of over 55% in size. Note: potency is the fitted concentration of half-maximal effect. The essentials: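 qHTS; 2500 lymphoblastoid cells/well; 5 hr 37 C settle; cpd 24 hr 37 C; CellTiter-Glo, 30 min RT; luminescence. AC50 = Hill fit.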
Assay [20] in a line: Cell Viability - LYMP2-012 (AID 982). Note: potency is the fitted concentration of half-maximal effect.

Chain of Peroxisome proliferator-activated receptor alpha (Homo sapiens) (Q07869 whole entry, looked up): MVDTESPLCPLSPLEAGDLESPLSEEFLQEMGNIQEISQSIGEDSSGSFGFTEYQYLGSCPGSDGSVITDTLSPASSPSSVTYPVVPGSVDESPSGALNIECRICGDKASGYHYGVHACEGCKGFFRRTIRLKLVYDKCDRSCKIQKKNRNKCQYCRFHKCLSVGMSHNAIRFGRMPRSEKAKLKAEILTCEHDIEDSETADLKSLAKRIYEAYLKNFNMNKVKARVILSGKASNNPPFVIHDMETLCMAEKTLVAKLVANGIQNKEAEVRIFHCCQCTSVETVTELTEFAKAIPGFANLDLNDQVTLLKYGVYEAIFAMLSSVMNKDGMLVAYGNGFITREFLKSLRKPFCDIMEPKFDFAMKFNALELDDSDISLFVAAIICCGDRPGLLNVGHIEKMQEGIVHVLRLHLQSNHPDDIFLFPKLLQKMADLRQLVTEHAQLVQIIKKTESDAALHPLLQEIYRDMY

With `Oc1cc(Cl)c(Cl)c(Cl)c1Cl`, the outcome in assay [1], in assay [2], in assay [3], in assay [4], in assay [5] and in [6] was inactive. Besides, in assay [8], the compound was classed as inactive. Besides, the Potency entry in assay [7], in [9], in assay [10], in [11], in [12] and in assay [13] was “inactive” each time. In addition, the Potency entry in assay [14], in [15] and in [18] was “inactive” throughout. Moreover, the max response in assay [16] is 0.278%; in assay [17], -11.3%.
`c1ccc2c(c1)ccc1cc3c(ccc4ccccc43)cc12`: the Potency in assay [15] was 44.7 µM (active).
Take `Nc1ccc(-c2ccc(N)c(Cl)c2)cc1Cl`: the call in [1], in assay [2], in [3], in assay [4], in assay [5] and in assay [8] was inactive. Also, the Potency result in [9], in assay [19], in assay [10], in [11], in [20] and in assay [12] was “inactive” in each case. Further, the Potency entry in assay [13], in assay [15] and in assay [18] was “inactive” in each case. For the same compound, the max response in assay [16] was -4.73% and -2.04%; in assay [17] it was -8.22% and -17.1%.
Regarding `CCN(N=O)C(N)=O`, the outcome in [1], in assay [2], in [3], in assay [4], in [5] and in assay [6] was inactive. In assay [8], the compound was classed as inactive. Moreover, the Potency result in assay [7], in assay [9], in assay [19], in assay [10], in assay [11] and in [20] was “inactive” in each case. In addition, the Potency entry in [12], in [13], in [14], in assay [15] and in [18] was “inactive” throughout. Moreover, the max response is 1.39% in assay [16] and 9% in assay [17].
Consider `[C-]1=CC=CC1.[C-]1=CC=CC1.[Cl-].[Cl-].[Ti+4]`, for which the compound was called inactive in assay [1], in [2], in [3], in assay [4] and in assay [5]. Moreover, the Potency entry in assay [7], in assay [15] and in assay [18] was “inactive” each time. In addition, the max response in assay [16] was 0.688%; in [17], -17.8%.
Turning to `CN1CSC(=S)N(C)C1`, the compound was called inactive in [1], in assay [2], in assay [3], in [4] and in assay [5]. Moreover, the Potency result in assay [7], in [15] and in assay [18] was “inactive” each time. The Potency is 31.6 µM (active) in assay [9]; 39.8 µM (active) in assay [19]; 31.6 µM (active) in [10]; 39.8 µM (active) in assay [11]; 25.1 µM (active) in assay [20]; 39.8 µM (active) in assay [12]. In assay [13], the Potency was 39.8 µM (active). For the same compound, the max response in [16] is -4.77% and -6.32%; in [17], -15.3%.
With `CCCCCCCCCCCOC(=O)c1ccccc1C(=O)OCCCCCCCCCCC`, the call in [1], in assay [2], in assay [3], in assay [4], in assay [5] and in [6] was inactive. In addition, the compound was classed as inactive in [8]. Also, the Potency entry in assay [7], in assay [9], in [19], in assay [10], in [11] and in assay [20] was “inactive” each time. In addition, the Potency result in assay [12], in assay [13], in [14], in assay [15] and in assay [18] was “inactive” each time. The max response in [16] was 0.22%; in assay [17], 3%.
Take `Cl/C=C\Cl`: the outcome in assay [1], in assay [2], in assay [3], in assay [4], in assay [5] and in assay [6] was inactive. In addition, the compound was classed as inactive in assay [8]. Also, the Potency entry in assay [7], in assay [9], in [19], in [10], in [11] and in assay [20] was “inactive” throughout. In addition, the Potency entry in [12], in [13], in assay [14], in assay [15] and in [18] was “inactive” in each case. Moreover, the max response is -0.887% in assay [16] and -1.83% in assay [17].
For the compound `C=CC(=O)OCCO`, the compound was called inactive in assay [1], in assay [2], in assay [3], in [4], in assay [5] and in assay [6]. The call in assay [8] was inactive. The Potency entry in assay [7], in assay [12], in assay [13], in assay [14], in assay [15] and in [18] was “inactive” throughout. In addition, the Potency in [9] was 50.1 µM (active). In addition, the max response in assay [16] was 5.17%; in assay [17] it was -1.05%.
As to `O=[N+]([O-])c1cccc(CCl)c1`, the compound was classed as inactive in assay [1], in assay [2], in [3], in [4], in assay [5] and in [6]. In [8], the result was inactive. For the same compound, the Potency entry in assay [7], in [9], in [19], in assay [11], in [20] and in assay [12] was “inactive” each time. Also, the Potency result in assay [13], in [14], in assay [15] and in assay [18] was “inactive” throughout. Further, the max response in assay [16] is 0.189%; in assay [17], -20.5%.
`c1ccc2c(c1)-c1cccc3c1c-2cc1ccccc13`: in assay [15], the Potency was 44.7 µM (active).
